In PubChem BioAssay (NCI) one finds growth data, which are given here for 18 molecules.

The structures appear in SMILES notation. Compounds without any hit were thinned out: in the full panel of roughly 83,000, 20% have a hit.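 How to read the values: 0–100, growth inhibition (40 = 60% inhibited); 0, no net growth; -100 to 0, cell death (-40 = 40% of starting cells died; -100 = all dead).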 Values without a mark were called inactive. Activity calls are given as the source filed them. Rule for the calls: active = growth percent below 10; inactive = the rest.

Test in all cases: NCI-60 one-dose screen, 48 h (100 = growth as untreated, 0 = no growth, -100 = all killed)
What all share (conditions): 10 µM unless noted

Test [1] relates to NCI-H23 lung.
The test system of test [2] is NCI-H226 lung.
Test [3] concerns NCI-H322M lung.
Test [4] relates to HOP-62 NSCLC.
In test [5] the test system is HOP-92 NSCLC.
The subject of test [6] is NCI-H522 lung.
The test system of test [7] is A549/ATCC NSCLC.
Test [8] relates to 786-0 renal.
In test [9] the test system is COLO 205 colon.
For test [10], the system named is NCI-H460 lung.

On to `COC(=S)SCN(CSC(=S)OC)c1ccc(Cl)cc1`, for which the growth in test [1] was 80%; in test [2], 69.9%; in [3], 76.1%; in test [4] it was 76.9%; in test [5] it was 74.7%; in test [6], 79.9%. Also, the results for the growth in [7], in [8] and in [9] were 81.6%, 94.3% and 111%, respectively.

Regarding `NC(CC(=O)O)C(=O)OCc1ccccc1` (centres undefined), the growth in test [1] is 104%; in test [2], 95.1%; in test [3], 84.2%; in [4], 86.7%; in [5], 86.3%; in test [6], 84.3%. Besides, the results for the growth in test [7], in test [8] and in test [9] were 105%, 98.6% and 106%, respectively.

For `CNCCCn1c2c(c3ccc([N+](=O)[O-])cc3c1=O)C(=O)c1cc(OC)cnc1-2`, the growth in test [1] is -55.4% (active); in [2] it was -81.5% (active); in test [3], -5.51% (active); in test [4], -33.4% (active); in [5], -7.43% (active); in test [6], -29% (active). In addition, the growth was -82% (active) in test [7], -78.5% (active) in test [8] and -13.2% (active) in [9].

With `CCN(CC)CCCC(C)N/C(=C1\C(=O)NC(=O)\C1=C(/NC(C)CCCN(CC)CC)c1cccc(OC)c1)c1cccc(OC)c1` (centres undefined), the growth in test [1] was -22% (active); in test [2] it was -21.3% (active); in [3], -49.6% (active); in [4] it was -6.86% (active); in test [5], -1.22% (active); in test [6], -74.9% (active). In addition, the values for the growth in test [7], in [8] and in test [9] were -52.9% (active), 9.02% (active) and -62.9% (active), respectively.

Turning to `CC[C@H](CO)Nc1nc(NCc2ccccc2)n2ncc(C(C)C)c2n1`, the growth in test [1] was 13.3%; in [2], 10.3%; in test [3] it was 14.8%; in [4] it was 3.3% (active); in [5] it was -8.83% (active); in test [6] it was 1.9% (active). The growth in test [7] is 19.7%; in test [8] it was -2.74% (active); in [9] it was -27% (active).

As to `O=S(=O)(NCCCNc1cc(-c2cn(-c3ccccc3)nc2-c2cccc(O)c2)ccn1)c1ccccc1`, the growth is 65.9% in test [1]; 41.9% in test [2]; 60.4% in test [3]; 77.3% in [4]; 45.2% in test [5]; 52.5% in [6]. Moreover, the growth is 35.8% in [7], 13.1% in test [8] and -12.1% (active) in [9].

Take `O=C1Nc2ccccc2C12CC(c1ccc(Cl)cc1)=NN2` (centres undefined): the growth in test [1] is 101%; in test [2] it was 86.6%; in test [3], 110%; in [4], 104%; in test [5] it was 74.3%; in test [6] it was 90.1%. Moreover, the growth in test [7] is 82.2%; in [8], 100%; in [9], 108%.

Take `CSc1nc(NCCCNc2ccnc3cc(Cl)ccc23)cc(-c2ccccc2)n1`: the growth in [1] was 67.6%; in test [2], 84.4%; in [3], 85.5%; in [4] it was 81.3%; in test [5] it was 33.5%; in test [6], 73.5%. The growth in [7] was 74.3%; in [8], 72.9%; in [9], -76% (active).

Regarding `COc1cccc(/C=C\C(=O)c2ccccc2)c1`, the growth in test [1] was 86.7%; in [2] it was 76.7%; in test [3], 85%; in test [4], 87%; in [5], 87.6%; in test [6], 81.2%. Besides, the growth in test [8] is 74.4%; in [9], 90.1%.

Regarding `C/C(=C(/c1ccc(O)cc1)c1ccc(OCCN(C)C)cc1)c1ccccc1`, the growth in [1] is 81.9%; in [2], 89.4%; in test [3] it was 77%; in test [4] it was 79.8%; in test [5], 54.9%; in test [6], 71.8%. Also, the growth in test [7] was 72.4%; in [8], 89.5%; in test [9] it was 63.8%.

For the molecule `Nc1cccc(NC(=O)C(=O)Nc2cccc(N)c2)c1`, the growth in test [1] is 105%; in [2] it was 93.6%; in test [3], 109%; in [4], 96.1%; in [5], 89.8%; in test [6], 91.7%. Further, the growth in test [7] was 97.1%; in test [8], 68.5%; in test [9], 127%.

For the molecule `O=S(=O)(Nc1ccc(Cl)cc1Cl)c1ccc(-c2cnc(C3CC3)o2)cc1`, the growth in test [1] is 28.2%; in [2], 59%; in [3], 36.5%; in test [4], 31.5%; in [5] it was 51.2%; in test [6] it was -1.33% (active). Besides, the growth in [7] was 26.5%; in test [8], 41.4%; in test [9] it was 4.78% (active).

`CCCCNc1ccc2c3c1cccc3c(=O)n1c3ccccc3nc21`: the growth was 60% in [1]; 73.7% in test [2]; 93.5% in [3]; 81.9% in [4]; 61.2% in [5]; 71.9% in [6]. Moreover, the growth in [7] was 76.6%; in [8] it was 102%; in test [9] it was 85.4%.

On to `O=C(CN1CCOCC1)Nc1ccc(Cn2nnc3c2C(=O)c2nnn(Cc4ccc(NC(=O)CN5CCOCC5)cc4)c2C3=O)cc1`, for which the growth in test [1] is -21.1% (active); in [2], -27.4% (active); in [3], -3.02% (active); in test [4] it was -38.6% (active); in test [5], -36.9% (active); in [6] it was -43% (active). Further, the growth in test [7] is -11.9% (active); in test [8], 12.1%; in test [9], -83.9% (active).

`COc1ccc(/C(=C/c2ccc3ccccc3c2)c2nn[nH]n2)cc1OC`: the growth was 31.5% in test [1]; 81.1% in [2]; 27.8% in test [4]; 14.1% in [10]; 5.89% (active) in [5]; -2.85% (active) in test [6]. Further, the figures for the growth in [7] and in [8] were 25.4% and 40.4%, respectively.

Take `CCC(c1ccc(O)cc1)C(CC)c1ccc(O)c(F)c1` (centres undefined): the growth in test [1] is 77%; in test [2], 91.6%; in test [3] it was 91.1%; in test [4] it was 94.5%; in test [5] it was 59.5%; in [6], 77.9%. Besides, the growth in [7] is 89%; in test [8], 75.4%; in test [9] it was 114%.

Consider `CCOC(=O)C(CC)n1c(=O)c2cc(OC)c(OC)cc2c2cnc3[nH]ccc3c21` (centres undefined), for which the growth in [1] is 66%; in test [2], 49.4%; in test [3] it was 71%; in test [4] it was 73.8%; in test [5] it was 42.5%; in test [6], 79.3%. Also, the figures for the growth in [8] and in [9] were 80.9% and 86%, respectively.

For `COc1cccc(-n2cc(-c3nc(Nc4cc(C)[nH]n4)c4ccccc4n3)nn2)c1`, the growth in test [1] was 61.1%; in [2], 49.9%; in test [3], 52.2%; in [4], 50.2%; in [5], 35.8%; in test [6], 9.97% (active). Moreover, the growth in test [7] was 35.9%; in test [8] it was 51.4%; in test [9] it was 85.8%.
